About 7,900 targets were measured; listed, in parts, are those with a hit and a random draw of the rest. About 0.6% of all pairs of compound and target were hits.

Sequence of UniProt Q13409 (Q13409 whole entry, looked up): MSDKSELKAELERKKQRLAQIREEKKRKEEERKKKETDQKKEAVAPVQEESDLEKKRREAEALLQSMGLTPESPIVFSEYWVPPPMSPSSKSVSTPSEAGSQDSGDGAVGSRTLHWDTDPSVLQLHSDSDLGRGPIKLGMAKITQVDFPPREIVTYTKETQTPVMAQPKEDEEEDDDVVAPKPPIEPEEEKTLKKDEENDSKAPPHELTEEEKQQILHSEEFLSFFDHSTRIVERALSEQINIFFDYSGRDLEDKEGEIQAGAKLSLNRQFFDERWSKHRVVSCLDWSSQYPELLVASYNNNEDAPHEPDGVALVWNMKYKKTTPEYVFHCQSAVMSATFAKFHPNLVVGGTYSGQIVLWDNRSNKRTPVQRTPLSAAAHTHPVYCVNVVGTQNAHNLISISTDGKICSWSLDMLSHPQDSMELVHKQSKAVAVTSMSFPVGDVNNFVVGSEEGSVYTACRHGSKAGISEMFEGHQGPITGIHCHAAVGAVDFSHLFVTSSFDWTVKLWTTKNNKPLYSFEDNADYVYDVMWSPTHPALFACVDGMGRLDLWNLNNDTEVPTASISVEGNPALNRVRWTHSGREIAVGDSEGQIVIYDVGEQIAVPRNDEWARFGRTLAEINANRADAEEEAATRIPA
Sequence of UniProt Q8NDI1 (Q8NDI1 whole entry, looked up): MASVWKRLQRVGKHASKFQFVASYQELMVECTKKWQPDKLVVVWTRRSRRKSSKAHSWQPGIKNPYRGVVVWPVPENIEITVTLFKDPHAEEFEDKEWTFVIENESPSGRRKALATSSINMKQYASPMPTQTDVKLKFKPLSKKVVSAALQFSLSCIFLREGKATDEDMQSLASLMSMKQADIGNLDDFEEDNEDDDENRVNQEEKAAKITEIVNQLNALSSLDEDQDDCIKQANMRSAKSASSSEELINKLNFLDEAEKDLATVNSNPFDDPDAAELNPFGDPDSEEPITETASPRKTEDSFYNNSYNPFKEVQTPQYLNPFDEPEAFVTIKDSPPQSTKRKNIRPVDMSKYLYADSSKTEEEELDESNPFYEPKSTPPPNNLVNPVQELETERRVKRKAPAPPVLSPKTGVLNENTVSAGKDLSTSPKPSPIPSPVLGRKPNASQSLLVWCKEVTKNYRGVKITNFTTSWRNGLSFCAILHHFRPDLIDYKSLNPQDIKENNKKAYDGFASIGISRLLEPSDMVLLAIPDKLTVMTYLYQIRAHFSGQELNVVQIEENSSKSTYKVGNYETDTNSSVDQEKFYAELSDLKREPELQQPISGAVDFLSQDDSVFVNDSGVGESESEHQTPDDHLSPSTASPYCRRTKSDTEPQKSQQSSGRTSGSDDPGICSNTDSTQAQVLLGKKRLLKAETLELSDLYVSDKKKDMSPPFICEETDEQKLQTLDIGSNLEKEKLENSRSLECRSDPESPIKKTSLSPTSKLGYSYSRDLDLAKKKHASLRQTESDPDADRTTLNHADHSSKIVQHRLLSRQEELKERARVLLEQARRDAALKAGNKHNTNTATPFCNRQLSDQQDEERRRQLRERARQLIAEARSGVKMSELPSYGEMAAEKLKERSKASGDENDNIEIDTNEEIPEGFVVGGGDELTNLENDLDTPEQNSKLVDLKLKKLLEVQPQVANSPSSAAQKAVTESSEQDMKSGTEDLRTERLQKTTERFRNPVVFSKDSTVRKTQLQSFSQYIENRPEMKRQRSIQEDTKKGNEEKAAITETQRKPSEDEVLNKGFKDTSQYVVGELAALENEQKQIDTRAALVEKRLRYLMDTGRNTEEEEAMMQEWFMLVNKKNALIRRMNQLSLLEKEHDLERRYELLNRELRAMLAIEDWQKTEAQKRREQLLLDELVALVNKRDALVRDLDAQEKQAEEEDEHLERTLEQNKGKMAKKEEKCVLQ
Sequence of UniProt Q6P1L5 (Q6P1L5 whole entry, looked up): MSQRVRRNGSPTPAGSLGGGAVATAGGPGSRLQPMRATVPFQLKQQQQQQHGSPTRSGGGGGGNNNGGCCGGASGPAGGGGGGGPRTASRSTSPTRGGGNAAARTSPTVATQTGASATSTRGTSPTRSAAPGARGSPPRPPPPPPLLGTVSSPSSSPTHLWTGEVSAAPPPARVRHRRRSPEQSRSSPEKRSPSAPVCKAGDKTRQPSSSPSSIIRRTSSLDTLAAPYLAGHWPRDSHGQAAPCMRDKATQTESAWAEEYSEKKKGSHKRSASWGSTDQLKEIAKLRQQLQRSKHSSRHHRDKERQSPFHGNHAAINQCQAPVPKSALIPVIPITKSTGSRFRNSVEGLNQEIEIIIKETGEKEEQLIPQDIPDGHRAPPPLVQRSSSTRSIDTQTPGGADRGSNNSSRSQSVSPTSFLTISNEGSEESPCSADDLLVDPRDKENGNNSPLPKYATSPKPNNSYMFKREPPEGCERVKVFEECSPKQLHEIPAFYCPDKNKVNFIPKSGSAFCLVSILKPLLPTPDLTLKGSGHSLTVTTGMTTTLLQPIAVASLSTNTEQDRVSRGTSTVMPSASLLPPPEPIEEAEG
Sequence of UniProt P32519 (P32519 whole entry, looked up): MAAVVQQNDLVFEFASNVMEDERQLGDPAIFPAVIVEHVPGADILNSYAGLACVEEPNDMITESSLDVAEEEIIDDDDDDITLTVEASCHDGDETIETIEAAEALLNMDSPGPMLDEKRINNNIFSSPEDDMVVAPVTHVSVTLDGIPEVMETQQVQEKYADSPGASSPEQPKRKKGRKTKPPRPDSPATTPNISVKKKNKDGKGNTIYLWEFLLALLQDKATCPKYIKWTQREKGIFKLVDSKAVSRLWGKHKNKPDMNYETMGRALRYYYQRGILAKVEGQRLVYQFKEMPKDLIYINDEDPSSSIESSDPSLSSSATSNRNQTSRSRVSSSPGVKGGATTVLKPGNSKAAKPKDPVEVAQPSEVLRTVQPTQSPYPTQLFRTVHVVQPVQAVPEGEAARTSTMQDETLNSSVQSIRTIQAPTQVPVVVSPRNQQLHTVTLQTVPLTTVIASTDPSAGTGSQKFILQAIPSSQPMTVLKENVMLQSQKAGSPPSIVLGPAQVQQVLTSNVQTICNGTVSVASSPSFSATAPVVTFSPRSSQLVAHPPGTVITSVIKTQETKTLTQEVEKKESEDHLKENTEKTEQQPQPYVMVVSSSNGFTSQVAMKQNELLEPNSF
Sequence of UniProt Q96RI0 (Q96RI0 whole entry, looked up): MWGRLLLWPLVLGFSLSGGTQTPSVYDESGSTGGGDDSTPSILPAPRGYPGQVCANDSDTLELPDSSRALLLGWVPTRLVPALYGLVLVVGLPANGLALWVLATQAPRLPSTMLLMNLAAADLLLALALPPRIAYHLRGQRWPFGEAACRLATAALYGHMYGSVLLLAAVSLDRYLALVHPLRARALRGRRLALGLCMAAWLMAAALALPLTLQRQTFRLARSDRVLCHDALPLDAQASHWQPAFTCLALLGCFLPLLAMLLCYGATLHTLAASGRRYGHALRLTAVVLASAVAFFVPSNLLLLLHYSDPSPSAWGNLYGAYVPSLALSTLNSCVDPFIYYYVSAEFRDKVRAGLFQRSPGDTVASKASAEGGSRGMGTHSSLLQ
Sequence of UniProt Q04637 (Q04637 whole entry, looked up): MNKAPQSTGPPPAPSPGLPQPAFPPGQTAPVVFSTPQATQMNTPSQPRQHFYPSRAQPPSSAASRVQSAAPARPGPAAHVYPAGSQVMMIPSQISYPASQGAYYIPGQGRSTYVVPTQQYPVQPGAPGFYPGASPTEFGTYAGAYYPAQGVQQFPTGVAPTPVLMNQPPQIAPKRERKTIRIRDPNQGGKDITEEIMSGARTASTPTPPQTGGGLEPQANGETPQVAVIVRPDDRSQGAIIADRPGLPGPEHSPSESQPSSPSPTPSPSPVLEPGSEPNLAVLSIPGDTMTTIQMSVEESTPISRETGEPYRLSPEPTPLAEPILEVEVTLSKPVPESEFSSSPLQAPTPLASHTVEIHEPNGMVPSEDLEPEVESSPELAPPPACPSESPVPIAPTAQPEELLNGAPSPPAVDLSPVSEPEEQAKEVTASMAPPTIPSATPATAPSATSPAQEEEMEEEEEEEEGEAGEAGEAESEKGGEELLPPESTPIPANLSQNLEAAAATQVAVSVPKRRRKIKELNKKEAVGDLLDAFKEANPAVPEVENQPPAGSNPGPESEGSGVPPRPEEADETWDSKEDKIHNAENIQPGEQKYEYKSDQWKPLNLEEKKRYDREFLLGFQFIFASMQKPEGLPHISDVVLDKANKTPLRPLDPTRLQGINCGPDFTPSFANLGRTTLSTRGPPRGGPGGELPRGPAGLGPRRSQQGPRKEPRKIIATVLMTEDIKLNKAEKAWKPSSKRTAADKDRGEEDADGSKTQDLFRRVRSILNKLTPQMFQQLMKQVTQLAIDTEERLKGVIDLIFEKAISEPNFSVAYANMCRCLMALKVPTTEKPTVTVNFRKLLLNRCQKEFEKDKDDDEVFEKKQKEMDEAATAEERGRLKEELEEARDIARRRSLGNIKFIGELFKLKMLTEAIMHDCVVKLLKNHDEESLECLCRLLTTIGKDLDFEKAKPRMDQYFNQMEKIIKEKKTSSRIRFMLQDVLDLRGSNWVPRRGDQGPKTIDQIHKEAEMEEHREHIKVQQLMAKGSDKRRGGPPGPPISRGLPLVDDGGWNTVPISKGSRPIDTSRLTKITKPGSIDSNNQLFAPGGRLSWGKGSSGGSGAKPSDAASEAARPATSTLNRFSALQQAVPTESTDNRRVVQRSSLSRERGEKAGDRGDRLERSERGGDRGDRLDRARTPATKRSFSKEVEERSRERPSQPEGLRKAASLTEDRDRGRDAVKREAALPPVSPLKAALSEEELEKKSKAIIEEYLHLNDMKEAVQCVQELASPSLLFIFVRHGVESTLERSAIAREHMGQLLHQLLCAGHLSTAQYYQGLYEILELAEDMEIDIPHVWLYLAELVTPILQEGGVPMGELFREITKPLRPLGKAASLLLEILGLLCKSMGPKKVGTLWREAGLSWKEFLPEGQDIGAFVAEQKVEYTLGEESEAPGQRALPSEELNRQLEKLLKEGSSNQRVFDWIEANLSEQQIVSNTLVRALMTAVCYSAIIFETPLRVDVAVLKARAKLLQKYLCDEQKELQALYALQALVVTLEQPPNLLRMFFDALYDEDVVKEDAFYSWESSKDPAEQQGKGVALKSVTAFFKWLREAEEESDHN

Compound in the test: CC1=C(SC2=C1C(=N[C@H](C3=NN=C(N32)C)CC(=O)N)C4=CC=C(C=C4)Cl)C
The test can be described thus: log2 fold change, soluble protein after heating vs DMSO (PISA); higher = thermal stabilisation; K562 cells, 10 uM, 30 min; active = over 0.2 and 3.5 SD of the protein, either way, in both replicates (recomputed). The essentials: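 For each measurement, 10 μM compound was applied for 30 min to K562 cells at 2×10^6 cells/mL. Aliquots were heated for 3 min across 48°C-58°C, pooled, and extracted in PBS with 0.5% NP-40 at 4°C; the supernatant after 21,000xg for 90 min was soluble protein. This was quantified by TMTpro 16plex LC-MS/MS with channel sums equalised, and thermal stability was reported relative to control samples from duplicates, on a log2 fold-change scale.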
EDRF1 (UniProt Q3B7T1): the log2 fold change is 0.245 (inactive).

Regarding ELAC1 (UniProt Q9H777), the log2 fold change is 0.123 (inactive).

Regarding DDX27 (UniProt Q96GQ7), the log2 fold change was -0.197 (inactive).

Turning to ELF1 (UniProt P32519), the log2 fold change was 0.008 (inactive). Under F2RL3 (UniProt Q96RI0) stands 0.175 (inactive). Under DCP2 (UniProt Q8IU60) stands -0.121 (inactive).

As for DNAL1 (UniProt Q4LDG9), the log2 fold change is 0.086 (inactive). Under FAM117B (UniProt Q6P1L5) stands 0.283 (inactive); under CYB561A3 isoform 2 (UniProt Q8NBI2), -0.009 (inactive); under DBNL (UniProt Q9UJU6), -0.04 (inactive). Under DHRS13 (UniProt Q6UX07) stands 0.084 (inactive); under DLK1 (UniProt P80370), 0.065 (inactive); under EEF2K (UniProt O00418), 0.001 (inactive). Turning to DNAH5 (UniProt Q8TE73), the log2 fold change is 0.023 (inactive).

Consider EIF4G1 (UniProt Q04637), for which the log2 fold change was -0.032 (inactive).

For CWF19L2 (UniProt Q2TBE0), the log2 fold change was -0.169 (inactive). Under EXOC6 (UniProt Q8TAG9) stands -0.006 (inactive); under ELOVL7 (UniProt A1L3X0), 0.077 (inactive). Under EIF2AK3 (UniProt Q9NZJ5) stands -0.027 (inactive). In the case of CTSS (UniProt P25774), the log2 fold change is -0.004 (inactive).

For DYNC1I2 isoform 2 (UniProt Q13409), the log2 fold change is -0.059 (inactive). For EHBP1 (UniProt Q8NDI1), the log2 fold change is -0.163 (inactive).

Consider DNM2 isoform 4 (UniProt P50570), for which the log2 fold change was 0.065 (inactive).

The values are drawn from the supplement of paper PMC10849652.
